# Data published in the supplement of paper PMC8728848.
# The entries come from a sample that favours the strongest signals as a whole.
# B1: Blon2468mut (Bifidobacterium longum) (protein)
# chain: MTFIKQMMPRYVASMTAGIVAAAMAATCAFAPVANADAVSPTQETIQSTGRHFMVYYRAWRDVTMKGVNTDLPDDNWISMYDIPYGVDVVNIFSYVPSGQEEQAQPFYDKLKSDYAPYLHSRGIKLVRGIDYTGVAVNGFRTFMKEQNKTESEATEADYDAYAKQVIDKYMISVGLDGLDIDMQAHPNDADVKISDNVIRALSKHIGPKSAKPDTTMFLYDTNGSYLNPFKNVAECFDYVAYQQYGSSSDRTARAAADYQPYIGNEFVPGLTFPEEGDMNNRWYDATEPYEESHFYQVASYVREHNLGGMFVYALDRDGRNYDEDLRRIVPSNLLWTKTAIAESEGMALDTAKTAANHYLDRMSLRQVIDDNAASADKARDMVGKAANLYETNKAVLGGDYGEGFSNTYDPTLEAGLLGIDISVLQQQIDKSSEIIGADTAESDAKTALRMARDAAIDGLTGKIYTADQVSAWSQALKAALDATVPVPTPDSTDQNGNRDKVTNHKVQGQPKQLSATGISTDIIVAVGVTLAIAGVALSLSRKLS
# Tests used:
# Assay in all cases: glycan array binding signal (z-score within array); higher = stronger binding
# Settings in all cases: glycan notation: IUPAC condensed, linker removed
# Glc(b1-6)Glc = target: Glc(b1-6)Glc
# Summary of the method: (§1)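 Glycan array data were curated from 3228 arrays in the Consortium for Functional Glycomics database and kept only where the protein sequence was available. Glycan names were converted to IUPAC-condensed notation, and columns mapping to the same glycan were averaged. The binding signal is a within-array Z-score, averaged across arrays of the same protein sequence at different concentrations or buffers and across linkers. Negative Z-scores can be read as non-binding.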
# [1] = target: GlcNAc(b1-2)Man(a1-3)[GlcNAc(b1-2)Man(a1-6)]Man(b1-4)GlcNAc(b1-4)GlcNAc
# Summary of the method: as §1
# [2] = target: GlcNAc(b1-2)[GlcNAc(b1-4)]Man(a1-3)[GlcNAc(b1-4)][GlcNAc(b1-2)[GlcNAc(b1-6)]Man(a1-6)]Man(b1-4)GlcNAc(b1-4)GlcNAc
# Summary of the method: as §1
# [3] = target: GlcNAc(b1-3)Gal(b1-4)GlcNAc(b1-3)Gal(b1-4)GlcNAc(b1-3)GalNAc
# Summary of the method: as §1
# GlcNAc(b1-6)GalNAc = target: GlcNAc(b1-6)GalNAc
# Summary of the method: as §1
# [4] = target: Man(a1-2)Man(a1-2)Man(a1-6)[Man(a1-3)]Man
# Summary of the method: as §1
# [5] = target: Man(a1-2)Man(a1-3)[Man(a1-6)]Man(a1-6)[Man(a1-2)Man(a1-3)]Man(b1-4)GlcNAc(b1-4)GlcNAc
# Summary of the method: as §1
# Man(a1-3)[Man(a1-6)]Man = target: Man(a1-3)[Man(a1-6)]Man
# Summary of the method: as §1
# [6] = target: Man(a1-3)[Man(a1-6)]Man(a1-6)[Man(a1-3)]Man
# Summary of the method: as §1
# [7] = target: Man(a1-3)[Man(a1-6)]Man(b1-4)GlcNAc(b1-4)GlcNAc
# Summary of the method: as §1
# [8] = target: Man(a1-3)[Man(a1-6)]Man(b1-4)GlcNAc(b1-4)[Fuc(a1-6)]GlcNAc
# Summary of the method: as §1
# Man(b1-4)GlcNAc = target: Man(b1-4)GlcNAc
# Summary of the method: as §1
# MurNAc(b1-4)GlcNAc = target: MurNAc(b1-4)GlcNAc
# Summary of the method: as §1
# [9] = target: Neu5Ac(a2-3)Gal(b1-3)GalNAc6S
# Summary of the method: as §1
# [10] = target: Neu5Ac(a2-3)Gal(b1-3)[Fuc(a1-4)]GlcNAc(b1-3)Gal(b1-4)[Fuc(a1-3)]GlcNAc
# Summary of the method: as §1
# [11] = target: Neu5Ac(a2-3)Gal(b1-4)GlcNAc(b1-2)Man(a1-3)[GlcNAc(b1-4)][Neu5Ac(a2-3)Gal(b1-4)GlcNAc(b1-2)Man(a1-6)]Man(b1-4)GlcNAc(b1-4)GlcNAc
# Summary of the method: as §1
# [12] = target: Neu5Ac(a2-3)Gal(b1-4)GlcNAc(b1-3)Gal
# Summary of the method: as §1
# [13] = target: Neu5Ac(a2-3)Gal(b1-4)GlcNAc(b1-3)Gal(b1-4)GlcNAc(b1-3)Gal(b1-4)GlcNAc
# Summary of the method: as §1
# [14] = target: Neu5Ac(a2-3)Gal(b1-4)GlcNAc(b1-3)Gal(b1-4)GlcNAc(b1-3)Gal(b1-4)GlcNAc(b1-2)Man(a1-3)[Neu5Ac(a2-3)Gal(b1-4)GlcNAc(b1-3)Gal(b1-4)GlcNAc(b1-3)Gal(b1-4)GlcNAc(b1-2)Man(a1-6)]GalNAc
# Summary of the method: as §1
# [15] = target: Neu5Ac(a2-3)Gal(b1-4)GlcNAc(b1-3)Gal(b1-4)[Fuc(a1-3)]GlcNAc
# Summary of the method: as §1
# [16] = target: Neu5Ac(a2-6)Gal(b1-4)GlcNAc(b1-2)Man(a1-3)[Neu5Ac(a2-3)Gal(b1-4)GlcNAc(b1-2)Man(a1-6)]Man(b1-4)GlcNAc(b1-4)GlcNAc
# Summary of the method: as §1
# [17] = target: Neu5Ac(a2-6)Gal(b1-4)GlcNAc(b1-2)Man(a1-3)[Neu5Ac(a2-6)Gal(b1-4)GlcNAc(b1-2)Man(a1-6)]Man(b1-4)GlcNAc(b1-4)[Fuc(a1-6)]GlcNAc
# Summary of the method: as §1
# [18] = target: Neu5Ac(a2-6)Gal(b1-4)GlcNAc(b1-2)Man(a1-6)Man(b1-4)GlcNAc(b1-4)GlcNAc
# Summary of the method: as §1
# [19] = target: Neu5Ac(a2-6)Gal(b1-4)GlcNAc(b1-3)Gal(b1-4)[Fuc(a1-3)]GlcNAc(b1-3)Gal(b1-4)[Fuc(a1-3)]GlcNAc
# Summary of the method: as §1
# Neu5Ac(a2-8)Neu5Ac = target: Neu5Ac(a2-8)Neu5Ac
# Summary of the method: as §1
# [20] = target: Neu5Ac(a2-8)Neu5Ac(a2-3)Gal(b1-4)GlcNAc
# Summary of the method: as §1
binder,measurement,setting,value
B1,glycan array binding signal (z-score),Glc(b1-6)Glc,-0.029
same,glycan array binding signal (z-score),[1],-0.069
same,glycan array binding signal (z-score),[2],-0.091
same,glycan array binding signal (z-score),[3],-0.065
same,glycan array binding signal (z-score),GlcNAc(b1-6)GalNAc,-0.094
same,glycan array binding signal (z-score),[4],-0.034
same,glycan array binding signal (z-score),[5],-0.083
same,glycan array binding signal (z-score),Man(a1-3)[Man(a1-6)]Man,-0.056
same,glycan array binding signal (z-score),[6],0.323
same,glycan array binding signal (z-score),[7],6.11
same,glycan array binding signal (z-score),[8],22.6
same,glycan array binding signal (z-score),Man(b1-4)GlcNAc,-0.072
same,glycan array binding signal (z-score),MurNAc(b1-4)GlcNAc,-0.087
same,glycan array binding signal (z-score),[9],-0.077
same,glycan array binding signal (z-score),[10],0.065
same,glycan array binding signal (z-score),[11],-0.063
same,glycan array binding signal (z-score),[12],-0.065
same,glycan array binding signal (z-score),[13],-0.05
same,glycan array binding signal (z-score),[14],-0.005
same,glycan array binding signal (z-score),[15],-0.04
same,glycan array binding signal (z-score),[16],0.012
same,glycan array binding signal (z-score),[17],-0.077
same,glycan array binding signal (z-score),[18],-0.076
same,glycan array binding signal (z-score),[19],-0.078
same,glycan array binding signal (z-score),Neu5Ac(a2-8)Neu5Ac,-0.066
same,glycan array binding signal (z-score),[20],-0.079
